mHTT-CaM PPI inh: mHTT-calmodulin interaction abrogation. 3.6% of 190,000 active. AlphaScreen His-mHTT/GST-CaM binding, luminescence. inhibition, % at 15 µM
Pf apPOL block: Pf-apPOL DNA polymerase inhibition; inhibition, % at 10 µM; 0.25% of 210,000 active; AID 1794808; Recombinant Pf-apPOL, molecular beacon fluorescence, 1.5 h
A number is an active result; ! = not active in a repeat. Sampled rows, rich in hits. Any-hit rate of the full collection: about 3.5%. Cut-off read from the data, not from the text of the source: active = inhibition above about 50%; inactive = the rest.

Results for O=c1/c(=C/c2cccc(F)c2)sc2nc(-c3ccccc3)nn12 ?
mHTT-CaM PPI inh: inactive; Pf apPOL block: inactive

What do the screens show for `O=C(CN1C(=O)CSc2ccccc21)NCc1ccccn1`?
mHTT-CaM PPI inh: inactive; Pf apPOL block: inactive

What do the screens show for `CCOc1cc(/C=C2\C(=O)Nc3ccc(Br)cc32)cc(Br)c1OCC`?
mHTT-CaM PPI inh: inactive; Pf apPOL block: inactive

What do the screens show for `Cc1cc(C)cc(C(=O)Nc2nc(C)cc(C)c2-c2noc(C)n2)c1`?
mHTT-CaM PPI inh: inactive; Pf apPOL block: inactive

Results for COc1cc(C(CC(=O)N2CCN(c3ccccc3)CC2)c2c(OC)cc(OC)c3ccc(=O)oc23)cc(OC)c1OC (centres undefined) ?
mHTT-CaM PPI inh: 71.0; Pf apPOL block: inactive

How did COc1ccc(-c2nnc(SCC(=O)N3CCN(C)CC3)nc2-c2ccc(OC)cc2)cc1 do in these assays?
mHTT-CaM PPI inh: inactive; Pf apPOL block: 54

How did O=[N+]([O-])c1ccc(C2Nc3cc(Cl)cc(Cl)c3C3C=CCC32)cc1 (centres undefined) do in these assays?
mHTT-CaM PPI inh: 60; Pf apPOL block: inactive

What do the screens show for `COc1cc(C=C2Oc3cc(OC(=O)c4cccs4)ccc3C2=O)cc(OC)c1OC`?
mHTT-CaM PPI inh: inactive; Pf apPOL block: inactive

How did Cc1oc(C(C)C)nc1C(=O)NCc1cccnc1 do in these assays?
mHTT-CaM PPI inh: inactive; Pf apPOL block: inactive

How did CC(C)c1cc(C(C)C)c(S(=O)(=O)NCCO)c(C(C)C)c1 do in these assays?
mHTT-CaM PPI inh: inactive; Pf apPOL block: inactive

Results for Cc1ccc(C2C(C#N)=C(N)Oc3c2sc2ccccc32)o1 (centres undefined) ?
mHTT-CaM PPI inh: 86.0; Pf apPOL block: inactive

Results for COc1ccc(OS(=O)(=O)C(F)(F)F)cc1 ?
mHTT-CaM PPI inh: inactive

How did CCC(C)NS(=O)(=O)c1ccc2[nH]c3c(c2c1)CCCC3 (centres undefined) do in these assays?
mHTT-CaM PPI inh: inactive; Pf apPOL block: inactive

How did O=C(CSc1nnc(-c2ccco2)c(-c2ccco2)n1)Nc1cccc(C(=O)O)c1 do in these assays?
mHTT-CaM PPI inh: inactive; Pf apPOL block: inactive

How did COc1cccc(-c2nc(C3CCN(C(=O)c4ccccc4)CC3)no2)c1 do in these assays?
mHTT-CaM PPI inh: inactive; Pf apPOL block: inactive

What do the screens show for `CN(C)c1ccc(NC(=O)CN2CCN(C3c4ccccc4-c4ccccc43)CC2)cc1`?
mHTT-CaM PPI inh: inactive; Pf apPOL block: inactive

What do the screens show for `OCCN(CCO)c1nc(N2CCCCC2)c2nc(N(CCO)CCO)nc(N3CCCCC3)c2n1`?
Pf apPOL block: 61

What do the screens show for `O=C(c1cccc(-c2ccc(N3CCOCC3)nc2)c1)N1CCCCC1`?
mHTT-CaM PPI inh: inactive; Pf apPOL block: inactive

Results for CC(=O)N1CCN(CC(=O)N2N=C(c3ccc(F)cc3)CC2c2ccccc2)CC1 (centres undefined) ?
mHTT-CaM PPI inh: inactive; Pf apPOL block: inactive

How did CCOCCCNC(=O)CC1CCN(C(=O)c2[nH]c(C)cc2C)CC1 do in these assays?
mHTT-CaM PPI inh: inactive; Pf apPOL block: inactive

How did Cc1ccc(NC(=O)Cn2[nH]c3c(cnc4ccc(F)cc43)c2=O)cc1Cl do in these assays?
mHTT-CaM PPI inh: inactive; Pf apPOL block: inactive

How did CN1CCN(CC(O)COc2ccc(C34CC5CC(CC(C5)C3)C4)cc2)CC1 (centres undefined) do in these assays?
mHTT-CaM PPI inh: 96; Pf apPOL block: inactive

Results for CCOC(=O)c1ccc(NC(=O)N2CCC(c3nc4cccnc4n3CC)C2)cc1 (centres undefined) ?
mHTT-CaM PPI inh: inactive; Pf apPOL block: inactive

How did Cn1c(N2CCC(C(=O)N3CCN(c4ccccn4)CC3)CC2)cc(=O)n(C)c1=O do in these assays?
mHTT-CaM PPI inh: inactive; Pf apPOL block: inactive

How did CC1(O)N(CCN2C(=O)OC3(CCCCC3)C2(C)O)C(=O)OC12CCCCC2 (centres undefined) do in these assays?
mHTT-CaM PPI inh: inactive; Pf apPOL block: inactive

Results for COc1ccc(N(C)S(=O)(=O)C2CCS(=O)(=O)C2)cc1 (centres undefined) ?
mHTT-CaM PPI inh: inactive

How did COc1ccccc1CNC(=O)c1nc(-c2ccc(C)cc2)n2c1CCCCC2 do in these assays?
mHTT-CaM PPI inh: 61; Pf apPOL block: inactive

How did Cc1noc(CNC(=O)C2CCN(S(=O)(=O)c3cccnc3)CC2)n1 do in these assays?
mHTT-CaM PPI inh: inactive; Pf apPOL block: inactive

Results for COc1ccc(OC)c(C2CC(=O)N(C)c3c2c(C)nn3-c2nc(C)cc(C)n2)c1 (centres undefined) ?
mHTT-CaM PPI inh: inactive; Pf apPOL block: inactive

Results for CC(=O)Nc1ccc(S(=O)(=O)N2CCN(C3CCC(c4ccccc4)CC3)CC2)cc1 (centres undefined) ?
mHTT-CaM PPI inh: inactive; Pf apPOL block: inactive

How did Cn1nc(-c2nc(-c3cccc(F)c3)no2)c2c1CCN(C(=O)c1cccs1)C2 do in these assays?
mHTT-CaM PPI inh: 61; Pf apPOL block: inactive

Results for CCN1CCN(C(=O)c2ccc(NC(=O)C3CC3)cc2N2CCCCCC2)CC1 ?
mHTT-CaM PPI inh: inactive; Pf apPOL block: inactive

What do the screens show for `Cc1ccccc1OCC(=O)N1CCCC1c1nc(-c2cccc(Cl)c2)no1` (centres undefined)?
mHTT-CaM PPI inh: inactive; Pf apPOL block: inactive

Results for CCc1ccc2c(c1)C(=O)C(=O)N2 ?
mHTT-CaM PPI inh: inactive; Pf apPOL block: inactive

Results for O=c1ccc(-c2ccccc2)nn1CCc1nc(-c2cccc(F)c2)no1 ?
mHTT-CaM PPI inh: 81.4; Pf apPOL block: inactive

How did COc1cccc(C2CC(=O)C3=C(C2)Nc2ccccc2NC3c2ccc(C(F)(F)F)cc2)c1 (centres undefined) do in these assays?
mHTT-CaM PPI inh: 53.0; Pf apPOL block: inactive

How did O=C(NCCc1ccncc1)c1ccc2nsnc2c1 do in these assays?
mHTT-CaM PPI inh: inactive; Pf apPOL block: inactive

What do the screens show for `Cc1ccc(C2CC(c3cccn3C)=NN2C(=O)CN(C)C(=O)C(C)C)cc1` (centres undefined)?
mHTT-CaM PPI inh: 62; Pf apPOL block: inactive

Results for CN1CCN(c2ncncc2N2CCC(C(=O)N3CCOCC3)CC2)CC1 ?
mHTT-CaM PPI inh: inactive; Pf apPOL block: inactive

How did O=[N+]([O-])c1cc2c(cc1CN1CCN(c3ccccc3)CC1)OCO2 do in these assays?
mHTT-CaM PPI inh: inactive; Pf apPOL block: inactive

What do the screens show for `COc1cccc2cc(C(=O)Nc3ccccc3C)c(=N)oc12`?
mHTT-CaM PPI inh: inactive; Pf apPOL block: inactive

Results for O=C(NCCc1ccco1)C1CCN(Cc2cc3ccccc3n2Cc2ccccc2)CC1 ?
mHTT-CaM PPI inh: 58; Pf apPOL block: inactive

Results for COc1cccc(CN2CCc3c(cc(C(=O)NC(C)C)n3C)C2)c1 ?
mHTT-CaM PPI inh: inactive; Pf apPOL block: inactive

How did CC(=O)C1=C(C)NC(SCC(=O)c2ccc(Cl)cc2)=C(C#N)C1c1sccc1C (centres undefined) do in these assays?
mHTT-CaM PPI inh: inactive; Pf apPOL block: inactive

Results for CCOc1ccc(N2COc3ccc(Cl)cc3C2)cc1 ?
mHTT-CaM PPI inh: 81.0; Pf apPOL block: inactive

Results for COc1ccc(C)c2c1NC(c1ccc(Br)cc1)C1CC=CC21 (centres undefined) ?
mHTT-CaM PPI inh: 72; Pf apPOL block: inactive

Results for CCOc1ccccc1NC(=O)c1cc(S(=O)(=O)NCCc2ccc(Cl)cc2)ccc1F ?
mHTT-CaM PPI inh: 56; Pf apPOL block: inactive

Results for Cc1ccc(-c2nn(-c3ccccc3)cc2C2SCC(=O)N2Cc2ccccc2)o1 (centres undefined) ?
mHTT-CaM PPI inh: 94.0; Pf apPOL block: inactive

Results for CCOc1ccc(C2CC(c3ccccc3O)=NN2)cc1 (centres undefined) ?
mHTT-CaM PPI inh: inactive; Pf apPOL block: inactive

Results for COc1ccc2nc(-c3cccc(NC(=O)COc4ccc(C(C)=O)cc4OC)c3)cn2n1 ?
mHTT-CaM PPI inh: 64.2; Pf apPOL block: inactive

What do the screens show for `Cc1ccc(CN2CCC(c3nc(-c4cnccn4)n[nH]3)CC2)s1`?
mHTT-CaM PPI inh: inactive; Pf apPOL block: inactive

What do the screens show for `COc1ccc(NC(=O)Nc2cccc(-c3ccc(N4CCOCC4)nn3)c2)cc1OC`?
mHTT-CaM PPI inh: 50.3; Pf apPOL block: inactive

Results for O=[N+]([O-])c1cccc2c1NC(c1ccccc1F)C1CC=CC21 (centres undefined) ?
mHTT-CaM PPI inh: 75.0; Pf apPOL block: inactive

What do the screens show for `Cc1ccccc1CSCc1ccc(C(=O)O)o1`?
mHTT-CaM PPI inh: inactive; Pf apPOL block: inactive

Assay outcomes: PubChem BioAssay, University of Kansas High Throughput Screening Laboratory
